“And” between values parts separate entries of the source, which are not always exact repeats. Identical values can stand only once. More than one record can exist for a structure, and the calls need not agree. The source made the active and inactive calls. The calls were made as follows: active = hit-call score of the fitted dose curve at least 0.9, where 1 is the maximum; inactive = score below 0.9.
Key:
[1] = APR_HepG2_P-H2AX_72hr: Apredica 72-hour HepG2 Assay for H2AX Phosphorylation (AID 2282916); details: imaging, actives raise or lower the signal;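 also: phospho-histone H2A.x immunostain intensity per cell marking DNA damage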
In short: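 Phospho-histone H2A.x immunofluorescence, multiplexed with Hoechst and c-Jun, quantified by high-content imaging. Compounds applied to HepG2 for 72 h across ten concentrations (0.39–200 uM, 0.5% DMSO), in duplicate; DMSO baseline.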

[2] = APR_HepG2_MitoticArrest_72hr: Apredica 72-hour HepG2 Assay for Mitotic Arrest (AID 2282918); details: high-content imaging, actives raise or lower the signal
In short: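 Mitotic arrest in HepG2 is scored from phospho-histone H3 staining after 72 hr dosing across 0.39–200 uM, with DMSO at 0.5% v/v. Nuclei are identified by Hoechst 33342 and fluorescence intensity is quantified per cell.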

[3] = APR_HepG2_MicrotubuleCSK_72hr: Apredica 72-hour HepG2 Assay for Microtubule CSK Stabilty (AID 2282919); details: HepG2 microtubule cytoskeleton, high-content imaging, actives raise or lower the signal
In short: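 HepG2, 72 hr cmpd exposure, 0.39–200 uM (10 pts, duplicate), 0.5% DMSO. 3.7% formaldehyde fix, 0.5% Triton perm, anti-alpha-tubulin/Cy5 plus Hoechst. HCS fluorescence intensity; bidirectional fit vs DMSO baseline; taxol as positive control.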

[4] = APR_HepG2_P-H2AX_24hr: Apredica 24-hour HepG2 Assay for H2AX Phosphorylation (AID 2282920); details: high-content imaging, actives raise or lower the signal
In short: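 Signal comes from a FITC-labeled secondary detecting phospho-histone H2A.x in fixed HepG2 cells, quantified by automated imaging at 20x. Dosing ran 24 hr across 0.39–200 uM with 0.5% v/v DMSO.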

[5] = APR_HepG2_StressKinase_72hr: Apredica 72-hour HepG2 Assay for Stress Kinase (AID 2282921); details: HepG2 stress kinase (phospho-c-Jun) imaging, actives raise or lower the signal
In short: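 Stress kinase signal is phospho-c-Jun immunofluorescence (1:500 primary, Cy3 secondary) in fixed, permeabilized human HepG2 cells imaged at 20x. Exposure lasted 72 hr over ten concentrations from 0.39 to 200 uM, 0.5% DMSO, in duplicate. Bidirectional fit versus DMSO.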

[6] = APR_HepG2_StressKinase_24hr: Apredica 24-hour HepG2 Assay for Stress Kinase (AID 2282922); details: HepG2 stress kinase (phospho-c-Jun) imaging, actives raise or lower the signal
In short: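 Read-out: phospho-c-Jun immunofluorescence (Cy3 secondary) quantified by high-content imaging at 20x, nuclei defined by Hoechst 33342. Human HepG2 liver cells dosed 24 hr, 0.39–200 uM, DMSO 0.5% v/v; gain or loss of signal fitted relative to DMSO.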

[7] = APR_HepG2_p53Act_72hr: Apredica 72-hour HepG2 Assay for p53 Activation (AID 2282923); details: high-content imaging, actives raise or lower the signal;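 also: average cellular p53 protein immunofluorescence intensity in HepG2 cells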
In short: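 After 72 h with compound (ten points, 0.39 to 200 uM, final DMSO 0.5% v/v), fixed HepG2 cells were labelled with sheep anti-p53 and Hoechst 33342 and imaged; gain or loss versus DMSO scored.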

[8] = APR_HepG2_MitoMass_72hr: Apredica 72-hour HepG2 Assay for Mitochondrial Mass (AID 2282924); details: high-content imaging, actives raise or lower the signal;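 also: MitoTracker Red CMXRos stain intensity per cell imaged as mitochondrial mass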
In short: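 Read-out: MitoTracker Red fluorescence intensity from automated imaging (20x, six fields per well) in human HepG2 liver cells. Dosing ran 72 hr, 0.39–200 uM, 0.5% DMSO; bidirectional curve fitting versus DMSO baseline.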

[9] = APR_HepG2_NuclearSize_72hr: Apredica 72-hour HepG2 Assay for Nuclear Size (AID 2282925); details: high-content imaging, actives raise or lower the signal
In short: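 Read-out: nuclear diameter from Hoechst 33342 images (ArrayScan, 20x, six fields/well), via cell-cycle image analysis. HepG2 were dosed 0.39–200 uM for 72 hr in 0.5% DMSO. Bidirectional fit relative to DMSO.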

[10] = ATG_CRE_CIS: Attagene CIS-FACTORIAL HepG2 Assay for human cAMP Responsive Element (CRE) binding protein 3 (AID 2282926); details: HepG2 CRE cis-reporter, Attagene multiplexed mRNA; actives raise or lower the signal
In short: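 Cells carrying cis-regulated reporter constructs respond through their own endogenous factors. After 24 h treatment, RNA is reverse-transcribed, amplified, labelled and sized by capillary electrophoresis; up- and down-regulation are both scored against vehicle.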

[11] = biological target: CCAAT/enhancer-binding protein beta (Homo sapiens) (UniProt P17676); assay: ATG_C_EBP_CIS: Attagene CIS-FACTORIAL HepG2 Assay for human CCAAT/Enhancer Binding Protein (C/EBP) beta (AID 2282927); details: HepG2 Attagene cis-factorial transcription factor reporter; actives raise or lower the signal
In short: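 HepG2 transiently transfected with multiplexed reporter units under cis-regulatory promoters reporting endogenous C/EBPb activity. After 24 h exposure, reporter mRNA assayed by RT-PCR, fluorescent labelling, HpaI digestion and capillary electrophoresis; bidirectional fitting versus DMSO.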

[12] = ATG_CMV_CIS: Attagene CIS-FACTORIAL HepG2 Assay for human CMV (Internal Marker) (AID 2282928); details: HepG2 CMV promoter reporter, transcription factor profiling; actives raise or lower the signal;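 also: endpoint acts as a background internal control marker rather than a target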
In short: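 Readout: fluorescent reporter cDNA fragments separated by capillary electrophoresis after RT-PCR and HpaI cut. Cells: HepG2 carrying transfected cis-promoter reporter constructs, dosed 24 h. Endpoint serves as background internal-marker control, fit bidirectionally versus DMSO.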

[13] = ATG_DR4_LXR_CIS: Attagene CIS-FACTORIAL HepG2 Assay for human Liver X Receptor (LXR), DR4 submotif (AID 2282929); details: HepG2 Attagene DR4 cis-reporter, mRNA transcription; actives raise or lower the signal
In short: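 DR4 cis-reporter in HepG2, 24 h exposure. Detection: RT-PCR, 6-FAM labelling, CE fragment analysis. Endpoint fitted bidirectionally, DMSO = baseline.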

[14] = biological target: Aryl hydrocarbon receptor (Homo sapiens) (UniProt P35869); assay: ATG_Ahr_CIS: Attagene CIS-FACTORIAL HepG2 Assay for human Aryl Hydrocarbon Receptor (Ahr) (AID 2282930); details: HepG2 AhR cis-factorial reporter transcription; actives raise or lower the signal
In short: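 HepG2 cells transiently transfected with cis-element-driven multiplexed reporter units; endogenous AhR activity read as reporter mRNA 24 h after dosing, via RT-PCR, 6-FAM labelling, HpaI digestion and capillary electrophoresis. Bidirectional fit relative to DMSO.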

[15] = ATG_AP_1_CIS: Attagene CIS-FACTORIAL HepG2 Assay for human Activator Protein 1 (AP-1) (AID 2282931); details: HepG2 Attagene cis-factorial AP-1 reporter mRNA; actives raise or lower the signal
In short: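 Cis-regulated reporter units transiently expressed in HepG2 report endogenous transcription-factor activity. Signal: reporter mRNA at 24 h, via RT-PCR and fluorescent capillary electrophoresis. Endpoint derived by bidirectional fitting, DMSO as negative control.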

[16] = ATG_AP_2_CIS: Attagene CIS-FACTORIAL HepG2 Assay for human Activator Protein 2 (AP-2) (AID 2282932); details: HepG2 AP-2 cis-reporter, Attagene transcription factor profiling; actives raise or lower the signal
In short: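 Liver-derived HepG2 line, cis-reporter system measuring endogenous factors; 24 h dosing; reporter mRNA detected by fluorescent RT-PCR and capillary electrophoresis.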

[17] = ATG_BRE_CIS: Attagene CIS-FACTORIAL HepG2 Assay for human Bone Morphogenetic Protein (BMP) Response Element (BRE) (AID 2282933); details: HepG2 BMP response element reporter, Attagene transcription factor profiling; actives raise or lower the signal
In short: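 Read-out: reporter mRNA induction quantified by RT-PCR and capillary electrophoresis after 24 h chemical exposure of transfected HepG2 cells. Endogenous factor activity on the BMP response element; gain or loss fitted against DMSO baseline.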

[18] = biological target: Retinoic acid receptor alpha (Homo sapiens) (UniProt P10276); assay: ATG_DR5_RAR_CIS: Attagene CIS-FACTORIAL HepG2 Assay for human Retinoic Acid Receptor Alpha (RARE), DR5 submotif (AID 2282934); details: HepG2 Attagene cis-factorial RARE DR5 reporter, mRNA; actives raise or lower the signal;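 as to AC50: reporter responds to endogenous RAR alpha beta and gamma in HepG2 not RARA alone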
In short: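 HepG2 cells transiently transfected with multiplexed reporter units; DR5 cis-element drives reporter through endogenous transcription factors. After 24 h dosing, reporter mRNA quantified by RT-PCR, fluorescent labeling, HpaI digestion and capillary electrophoresis; bidirectional fitting versus DMSO.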

[19] = biological target: Transcription factor E2F1 (Homo sapiens) (UniProt Q01094); assay: ATG_E2F_CIS: Attagene CIS-FACTORIAL HepG2 Assay for human E2F Transcription Factor 1 (AID 2282935); details: HepG2 Attagene cis-reporter, E2F reporter RNA transcripts; actives raise or lower the signal
In short: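 Liver-derived HepG2 cells expressing transfected promoter-driven reporter units received test chemical for 24 hours. Signal gains or losses were fitted bidirectionally against DMSO.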

[20] = APR_HepG2_MitoMembPot_72hr: Apredica 72-hour HepG2 Assay for Mitochondrial Membrane Potential (AID 2282917); details: imaging, actives raise or lower the signal
In short: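 HepG2 cells dosed 72 hr with compound at 0.39–200 uM in duplicate, 0.5% v/v DMSO final. Mitochondria stained with 250 nM MitoTracker Red CMXRos for 30 min before formaldehyde fixation, imaged by high-content fluorescence; bidirectional fit versus DMSO.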

Measured: AC50

Chain of CCAAT/enhancer-binding protein beta (Homo sapiens) (P17676 whole entry, looked up): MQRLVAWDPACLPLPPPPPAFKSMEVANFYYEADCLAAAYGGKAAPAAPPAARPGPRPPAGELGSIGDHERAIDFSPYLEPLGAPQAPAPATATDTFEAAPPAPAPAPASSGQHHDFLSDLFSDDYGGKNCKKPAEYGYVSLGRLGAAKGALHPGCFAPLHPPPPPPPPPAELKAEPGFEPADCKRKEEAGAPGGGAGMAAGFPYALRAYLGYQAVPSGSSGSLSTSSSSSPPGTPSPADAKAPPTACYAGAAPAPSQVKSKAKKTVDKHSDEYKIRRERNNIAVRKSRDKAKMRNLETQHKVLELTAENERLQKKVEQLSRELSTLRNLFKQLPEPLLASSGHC
Chain of Aryl hydrocarbon receptor (Homo sapiens) (P35869 whole entry, looked up): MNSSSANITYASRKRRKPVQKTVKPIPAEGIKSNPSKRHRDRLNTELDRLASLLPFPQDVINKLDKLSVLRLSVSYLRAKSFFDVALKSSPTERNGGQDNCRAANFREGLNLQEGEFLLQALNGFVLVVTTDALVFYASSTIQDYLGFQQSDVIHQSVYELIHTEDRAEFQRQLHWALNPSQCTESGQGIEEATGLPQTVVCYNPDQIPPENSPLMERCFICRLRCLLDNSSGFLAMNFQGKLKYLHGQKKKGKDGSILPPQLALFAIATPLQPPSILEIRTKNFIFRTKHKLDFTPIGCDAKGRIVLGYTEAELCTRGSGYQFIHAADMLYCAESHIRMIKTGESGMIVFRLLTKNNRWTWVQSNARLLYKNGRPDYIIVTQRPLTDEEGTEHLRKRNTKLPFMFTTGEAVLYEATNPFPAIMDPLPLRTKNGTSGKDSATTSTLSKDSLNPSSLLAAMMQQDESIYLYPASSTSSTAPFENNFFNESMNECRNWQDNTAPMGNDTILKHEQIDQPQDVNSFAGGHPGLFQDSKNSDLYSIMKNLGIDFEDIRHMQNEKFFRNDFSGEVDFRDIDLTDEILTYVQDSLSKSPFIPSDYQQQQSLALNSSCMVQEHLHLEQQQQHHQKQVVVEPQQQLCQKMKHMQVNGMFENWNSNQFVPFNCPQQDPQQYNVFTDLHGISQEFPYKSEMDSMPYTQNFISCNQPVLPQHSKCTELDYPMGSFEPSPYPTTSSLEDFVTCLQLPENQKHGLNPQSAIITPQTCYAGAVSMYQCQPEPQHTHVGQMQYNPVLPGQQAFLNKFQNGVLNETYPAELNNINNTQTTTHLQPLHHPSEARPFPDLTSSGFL
Chain of Retinoic acid receptor alpha (Homo sapiens) (P10276 whole entry, looked up): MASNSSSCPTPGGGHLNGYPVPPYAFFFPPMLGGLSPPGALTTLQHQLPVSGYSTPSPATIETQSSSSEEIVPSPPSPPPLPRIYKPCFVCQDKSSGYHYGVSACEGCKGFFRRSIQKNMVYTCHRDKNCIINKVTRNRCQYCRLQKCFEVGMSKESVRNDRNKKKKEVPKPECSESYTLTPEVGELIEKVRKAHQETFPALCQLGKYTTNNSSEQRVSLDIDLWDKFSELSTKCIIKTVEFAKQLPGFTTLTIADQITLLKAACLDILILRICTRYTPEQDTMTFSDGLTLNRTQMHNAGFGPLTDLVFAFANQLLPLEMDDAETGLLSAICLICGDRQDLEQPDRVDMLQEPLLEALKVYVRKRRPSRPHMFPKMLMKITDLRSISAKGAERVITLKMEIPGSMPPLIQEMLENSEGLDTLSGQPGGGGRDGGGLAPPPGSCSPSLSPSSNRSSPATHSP
Chain of Transcription factor E2F1 (Homo sapiens) (Q01094 whole entry, looked up): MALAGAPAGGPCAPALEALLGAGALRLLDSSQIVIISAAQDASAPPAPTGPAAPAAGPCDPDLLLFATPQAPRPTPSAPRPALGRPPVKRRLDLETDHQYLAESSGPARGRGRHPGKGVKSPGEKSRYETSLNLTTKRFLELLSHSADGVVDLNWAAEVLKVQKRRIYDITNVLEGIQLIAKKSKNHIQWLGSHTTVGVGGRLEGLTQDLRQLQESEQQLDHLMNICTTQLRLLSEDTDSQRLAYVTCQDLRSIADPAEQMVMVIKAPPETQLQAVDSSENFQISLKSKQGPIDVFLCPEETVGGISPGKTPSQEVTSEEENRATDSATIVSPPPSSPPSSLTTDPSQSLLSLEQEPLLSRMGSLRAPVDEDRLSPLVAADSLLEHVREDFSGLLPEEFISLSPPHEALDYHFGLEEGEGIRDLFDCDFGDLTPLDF

CC(C)N(Cc1ccccc1)C(=O)C(C)(C)C
not listed: [19] | [20]
inactive: all other assays above

Clc1ccc(C(c2ccc(Cl)cc2)C(Cl)(Cl)Cl)cc1
active: [1] 50.2 µM | [2] 42.6 µM | [4] 50.5 µM | [6] 51.9 µM | [12] 30.2 µM | [13] 27.6 µM | [15] 51.4 µM
not listed: [17] | [18] | [20]
inactive: all other assays above

COC(=O)Nc1nc2ccccc2[nH]1
active: [1] 5.9 µM | [4] 5.54 µM | [5] 6.75 µM | [6] 36.3 µM | [7] 2.8 µM | [8] 5.43 µM | [14] 13.3 µM
not listed: [9] | [13] | [17] | [19]
inactive: all other assays above

Clc1ccccc1Cl
not listed: [7] | [9] | [13] | [19]
inactive: all other assays above

O=[N+]([O-])C(Br)(CO)CO
active: [10] 170 µM | [11] 156 µM | [15] 25.2 µM | [18] 153 µM
not listed: [7] | [9] | [17] | [19]
inactive: all other assays above

C[C@]12C=CC3=C4CCC(=O)C=C4CC[C@H]3[C@@H]1CC[C@@H]2O
active: [2] 20.8 µM | [10] 68.8 µM | [11] 18 µM | [12] 28.3 µM | [14] 19.8 µM and 35.7 µM | [16] 19.8 µM and 26.5 µM and 7.78 µM
inactive: [1] | [3] | [4] | [5] | [6] | [8] | [9] | [10] | [11] | [12] | [14] | [15] | [16] | [17] | [19]

N#CC(Br)Br
active: [1] 96.9 µM | [2] 73.6 µM | [4] 88.8 µM
not listed: [7] | [9] | [13] | [19] | [20]
inactive: all other assays above

c1ccc(N=Nc2ccccc2)cc1
active: [14] 125 µM
not listed: [9] | [13] | [19] | [20]
inactive: all other assays above

Reference: PubChem BioAssay (EPA / NIEHS)
